Laboratory results: PubChem BioAssay (NCI)
About 83,000 compounds went through this panel and 20% of them were active in at least one assay; those are over-represented in the sample as a whole.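 Method: cells in 96-well plates; compound added at one concentration; 48 h incubation; percent growth measured; values under 10 scored active.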 Activity calls are given as the source filed them.

Tested on: SNB-19 CNS
Assay: NCI-60 one-dose screen, 48 h (100 = growth as untreated, 0 = no growth, -100 = all killed)
Conditions: 10 µM unless noted

SMILES | growth
Cc1ccc(OC(=O)c2ccc(Cl)cc2)cc1 | 103% (inactive)
O=C(CCCCC(=O)N/N=C\c1ccccc1O)N/N=C\c1ccccc1O | 38.9% (inactive)
Cc1ccc(NC(=O)/C=C/c2ccccc2)c(C(N)=O)c1 | 40.5% (inactive)
CN1CCN(CCCOc2cccc3nc(Nc4ccc(Cl)c(F)c4)ccc23)CC1 | 42.3% (inactive)
NC1=C(Cl)C(=O)c2ccc(S(N)(=O)=O)cc2C1=O | -73% (active)
O=C1c2cc3c(cc2-c2c1c1ccc(Cl)cc1c(=O)n2CCCN1CCOCC1)OCO3 | 47.1% (inactive)
O=C1C=CC(=O)N1c1ccc2c(c1)Cc1cc(F)ccc1-2 | 90.7% (inactive)
FC(F)(F)c1nc2c(NCc3ccc(-c4ccccc4)cc3)cccc2[nH]1 | 117% (inactive)
OC(c1cc2cc(Cl)c(Cl)cc2c2cc(C(F)(F)F)ccc12)C1CCCCN1 (centres undefined) | -64.1% (active)
Brc1ccc(-c2csc(Nc3ccccn3)n2)cc1 | 99.4% (inactive)
O=C(Cc1ccccc1Nc1c(Cl)cccc1Cl)NN1C(=O)/C(=C/c2ccc(Br)cc2)SC1=S | 105% (inactive)
COc1ccc(C2CC(c3ccc(Cl)cc3)=NN2/C=C2\SC(=S)N(NC(=O)Cc3ccccc3Nc3c(Cl)cccc3Cl)C2=O)cc1 (centres undefined) | 18.2% (inactive)
CCOC(=O)c1csc(NC(=O)COc2cccc(/C=C3\CSc4ccccc4C3=O)c2)n1 | 81.3% (inactive)
Cn1cc(-c2nonc2-c2c[nH]c3ccccc23)c2cccnc21 | 46.4% (inactive)
COc1cc(/C=C/c2cc(/C=C/c3ccc(O)c(OC)c3)n(-c3c(C)cccc3C)c(=O)n2)ccc1O | 13.9% (inactive)
COc1cccc(C2=NN3C(C2)c2cc(Br)cc(OC)c2OC32CCN(Cc3ccccc3)CC2)c1 (centres undefined) | 101% (inactive)
CC(C)(C)c1cc(C(C)(C)C)cc(S(=O)(=O)Nc2cc3ccccc3cc2C(=O)NCCN)c1 | 68.9% (inactive)
O=C(N(c1ccccc1)c1ccccc1)n1ccc2nc(Cl)nc(Cl)c21 | 58.5% (inactive)
Cc1[nH]c(-c2cc(N)ccc2Cl)c2c1C(=O)CCCC2 | 35.6% (inactive)
NC(=O)c1cc(Cl)ccc1NC(=O)/C=C/c1ccccc1 | 26.7% (inactive)
Cn1ncc2c(=O)nc3c(-c4ccccc4)n[nH]n3c21 | 99.1% (inactive)
Cn1cc(C(=O)c2nc(-c3c[nH]c4ccc(Br)cc34)no2)c2cc(F)ccc21 | 99.1% (inactive)
Cc1[nH]c(-c2ccc3cc[nH]c3c2)c2c1C(=O)CCCC2 | 53.1% (inactive)
O=C1/C(=C(/c2ccccc2)N2CCOCC2)Cc2ccccc21 | 78.1% (inactive)
Cn1c(NCCc2ccc(O)c(O)c2)nc2c1c(=O)n(Cc1ccc(Cl)c(Cl)c1)c(=O)n2C | 84.3% (inactive)
Cc1nn(-c2ccc(F)cc2)c2ncnc(Oc3ccc(NC(=O)Nc4ccc(Cl)c(C(F)(F)F)c4)cc3)c12 | 98.9% (inactive)

Tested on: U251 CNS
Assay: as above
Conditions: 10 µM unless noted

SMILES | growth
CC(C)(C)N1CCC1CN (centres undefined) | 117% (inactive)
C=C1C(=O)O[C@H]2[C@H]1CC/C(COC(=O)c1cc3cc(OC)ccc3[nH]1)=C\CC[C@@]1(C)O[C@@H]21 | -97.7% (active)
CC[C@]1(O)C[C@@H]2CN(CCc3c([nH]c4ccccc34)[C@@](C(=O)OC)(c3cc4c(cc3OC)N(C)[C@H]3[C@@](O)(C(N)=O)[C@H](O)[C@]5(CC)[C@@H]6C[C@@H]6CN6CC[C@]43[C@@H]65)C2)C1 | 10.7% (inactive)
Cc1nn(-c2ccc(F)cc2)c2ncnc(Nc3ccc(NC(=O)Nc4ccc(Cl)c(C(F)(F)F)c4)cc3)c12 | 19.5% (inactive)
O=C(N/N=C/c1ccccc1O)c1ccccc1Nc1ccnc(C(F)(F)F)c1 | 18.8% (inactive)
CC(=O)O[C@H]1[C@@H]2OC(=O)C(CSc3ccccc3)[C@@H]2C[C@H]2O[C@]2(C)CC/C=C(\C)CCC[C@@H]1C (some centres undefined) | 51.6% (inactive)
C#CCOc1ccc2ncnc(N3CCC(NC(=O)CCl)CC3)c2c1 | 66.1% [8.25 µM] (inactive)
CCC(=O)c1ccc(Cl)s1 | 94.6% (inactive)
O=C1CC[C@H](c2ccc(O)c3c2C(=O)[C@@H]2O[C@@H]2C3=O)c2cccc(O)c21 | 78.7% (inactive)
COc1ccc(S(=O)(=O)N2CC3(COC3)C2)cc1NC(=O)c1[nH]c(C)c2c1CCCCC2=O | 62.8% (inactive)
O=C1/C(=C/c2ccc3c(c2)OCO3)SC(=S)N1CCc1ccc(O)cc1 | 102% (inactive)
Oc1ccccc1-c1nnc(CNc2ccc(Cl)cc2)o1 | 16% (inactive)
Cc1ccc(OC(=O)c2ccc(Cl)cc2)cc1 | 102% (inactive)
O=C(CCCCC(=O)N/N=C\c1ccccc1O)N/N=C\c1ccccc1O | 26.4% (inactive)
Cc1ccc(NC(=O)/C=C/c2ccccc2)c(C(N)=O)c1 | 28.8% (inactive)
CN1CCN(CCCOc2cccc3nc(Nc4ccc(Cl)c(F)c4)ccc23)CC1 | 26.1% (inactive)
NC1=C(Cl)C(=O)c2ccc(S(N)(=O)=O)cc2C1=O | -90.7% (active)
O=C1c2cc3c(cc2-c2c1c1ccc(Cl)cc1c(=O)n2CCCN1CCOCC1)OCO3 | 27.4% (inactive)
O=C1C=CC(=O)N1c1ccc2c(c1)Cc1cc(F)ccc1-2 | 88.9% (inactive)

SMILES | growth
FC(F)(F)c1nc2c(NCc3ccc(-c4ccccc4)cc3)cccc2[nH]1 | 66.6% (inactive)
OC(c1cc2cc(Cl)c(Cl)cc2c2cc(C(F)(F)F)ccc12)C1CCCCN1 (centres undefined) | -92.3% (active)
Brc1ccc(-c2csc(Nc3ccccn3)n2)cc1 | 166% (inactive)
O=C(Cc1ccccc1Nc1c(Cl)cccc1Cl)NN1C(=O)/C(=C/c2ccc(Br)cc2)SC1=S | 102% (inactive)
COc1ccc(C2CC(c3ccc(Cl)cc3)=NN2/C=C2\SC(=S)N(NC(=O)Cc3ccccc3Nc3c(Cl)cccc3Cl)C2=O)cc1 (centres undefined) | 54.1% (inactive)
CCOC(=O)c1csc(NC(=O)COc2cccc(/C=C3\CSc4ccccc4C3=O)c2)n1 | -54.2% (active)
Cn1cc(-c2nonc2-c2c[nH]c3ccccc23)c2cccnc21 | 26% (inactive)
COc1cc(/C=C/c2cc(/C=C/c3ccc(O)c(OC)c3)n(-c3c(C)cccc3C)c(=O)n2)ccc1O | 2.81% (active)
COc1cccc(C2=NN3C(C2)c2cc(Br)cc(OC)c2OC32CCN(Cc3ccccc3)CC2)c1 (centres undefined) | 98.8% (inactive)
CC(C)(C)c1cc(C(C)(C)C)cc(S(=O)(=O)Nc2cc3ccccc3cc2C(=O)NCCN)c1 | -21.8% (active)
O=C(N(c1ccccc1)c1ccccc1)n1ccc2nc(Cl)nc(Cl)c21 | 59.6% (inactive)
Cc1[nH]c(-c2cc(N)ccc2Cl)c2c1C(=O)CCCC2 | 38.5% (inactive)
NC(=O)c1cc(Cl)ccc1NC(=O)/C=C/c1ccccc1 | 29.8% (inactive)
Cn1ncc2c(=O)nc3c(-c4ccccc4)n[nH]n3c21 | 110% (inactive)
Cn1cc(C(=O)c2nc(-c3c[nH]c4ccc(Br)cc34)no2)c2cc(F)ccc21 | 100% (inactive)
Cc1[nH]c(-c2ccc3cc[nH]c3c2)c2c1C(=O)CCCC2 | 48.5% (inactive)
O=C1/C(=C(/c2ccccc2)N2CCOCC2)Cc2ccccc21 | 9.15% (active)
Cn1c(NCCc2ccc(O)c(O)c2)nc2c1c(=O)n(Cc1ccc(Cl)c(Cl)c1)c(=O)n2C | 77.9% (inactive)
Cc1nn(-c2ccc(F)cc2)c2ncnc(Oc3ccc(NC(=O)Nc4ccc(Cl)c(C(F)(F)F)c4)cc3)c12 | 97.9% (inactive)
